# Assay results: PubChem BioAssay
# Calls of active or inactive are those of the source.
# Tests used:
# [1] = target: Albumin (Bos taurus) (UniProt P02769); test: compounds binding labelled BSA control protein – biochemical, small-molecule microarray, Alexa647 label, 635/667 nm fluorescence, artefact control for SMM control protein annotation, profiling panel (AID 1118); conditions: BSA-A647 binding, fluorescence 635 nm, higher = more signal;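 also: score merges 667 nm emission intensity and signal-to-noise per printed compound spot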
# Chain of Albumin (Bos taurus) (P02769 whole entry, looked up): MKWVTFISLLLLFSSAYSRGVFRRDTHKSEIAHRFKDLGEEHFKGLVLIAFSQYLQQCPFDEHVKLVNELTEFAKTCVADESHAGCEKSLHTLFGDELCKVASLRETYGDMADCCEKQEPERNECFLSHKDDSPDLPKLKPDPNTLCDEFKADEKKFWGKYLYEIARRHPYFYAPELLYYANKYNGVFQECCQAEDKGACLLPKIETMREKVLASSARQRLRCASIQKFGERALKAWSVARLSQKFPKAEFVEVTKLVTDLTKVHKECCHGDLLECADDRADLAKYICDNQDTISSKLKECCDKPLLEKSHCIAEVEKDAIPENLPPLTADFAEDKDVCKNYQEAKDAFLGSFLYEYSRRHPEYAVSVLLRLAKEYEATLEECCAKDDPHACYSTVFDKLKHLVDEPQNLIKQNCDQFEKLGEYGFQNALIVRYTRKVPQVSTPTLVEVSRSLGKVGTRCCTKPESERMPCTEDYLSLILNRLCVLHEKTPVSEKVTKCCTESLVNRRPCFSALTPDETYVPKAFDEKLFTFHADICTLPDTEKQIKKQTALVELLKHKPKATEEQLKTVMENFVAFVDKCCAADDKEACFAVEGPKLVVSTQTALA
# [2] = probe aXIP binding to arrayed compounds – biochemical, NeuroSMM set, 635/667 nm fluorescence, primary screen (AID 1119); conditions: small-molecule microarray, higher = more signal, called active from +8 up or from −8 down;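 also: probe is the protein aXip251-270 applied at 1 µg/mL to compound-printed slides; binding of probe to printed compounds measured as 667 nm fluorescence plus signal to noise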
# [3] = probe aNOTCH3 binding on compound microarray – biochemical, small-molecule microarray, 635/667 nm fluorescence, primary screen (AID 1120); conditions: higher = more signal;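 also: probe is a biotin-tagged antibody raised against NOTCH3 rather than NOTCH3 protein; score merges spot fluorescence near 667 nm with spot signal to noise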
# [4] = probe aNOTCH2 binding on compound microarray – biochemical, small-molecule microarray, 635/667 nm fluorescence, primary screen (AID 1121); conditions: higher = more signal;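 also: score merges feature fluorescence read at 667 nm with its signal to noise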
# [5] = target: Carbonic anhydrase 2 (Homo sapiens) (UniProt P00918); test: compounds binding carbonic anhydrase 2 – biochemical, small-molecule microarray, Alexa647-labelled CAII, profiling panel (AID 1122); conditions: CAII-A647 binding fluorescence, higher = more signal
# [6] = COS7 lysate on small-molecule microarray, probe aHis, 635 nm (AID 1123); conditions: COS7 cell lysate, fluorescence, higher = more signal;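 also: z-score combines 667nm fluorescence intensity with signal-to-noise per printed compound spot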
# [7] = probe aLAP1 signal on lysate-treated microarray – cell lysate, small-molecule microarray, COS7 lysate, primary screen (AID 1124); conditions: probe aLAP1, fluorescence, higher = more signal;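 also: lysate comes from COS7 cells expressing LAP1 and is applied at 0.3 µg/mL; score merges spot fluorescence near 667 nm with signal-to-noise over triplicate slides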
# [8] = test system: Sam68 (KHDRBS1); test: compounds binding KHDRBS1 protein – biochemical, small-molecule microarray, 635 nm fluorescence, primary screen (AID 1125); conditions: higher = more signal;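 also: score merges 667 nm channel intensity with signal to noise over triplicate slides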
# [9] = test system: Chordin-like protein 2 (CHRDL2); test: compounds binding chordin-like 2 – biochemical, small-molecule microarray, 635 nm fluorescence, primary screen (AID 1126); conditions: fluorescence 635 nm, higher = more signal;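 also: printed compound slides probed with Chrdl2 protein at 4 µg/mL for 1 h at 4 C; score merges 667 nm emission intensity with signal to noise over three replicate slides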
# [10] = target: Concanavalin-A (Canavalia ensiformis) (UniProt P02866); test: compounds binding concanavalin A lectin – biochemical, small-molecule microarray, Alexa647 label, 635 nm, artefact control for SMM control protein annotation, primary screen (AID 1127); conditions: ConA-A647 binding fluorescence, higher = more signal;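 also: z combines 667 nm emission intensity with signal-to-noise across three replicate slides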
# Chain of Concanavalin-A (Canavalia ensiformis) (P02866 whole entry, looked up): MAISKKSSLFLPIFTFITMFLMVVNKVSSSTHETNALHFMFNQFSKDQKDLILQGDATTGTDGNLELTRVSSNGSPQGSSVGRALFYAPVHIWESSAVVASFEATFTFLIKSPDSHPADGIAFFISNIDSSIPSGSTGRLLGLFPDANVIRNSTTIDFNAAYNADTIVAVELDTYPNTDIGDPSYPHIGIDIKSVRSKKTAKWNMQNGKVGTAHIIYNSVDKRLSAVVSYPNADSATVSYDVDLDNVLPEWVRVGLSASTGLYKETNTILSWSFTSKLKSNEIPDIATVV
# [11] = compounds binding Alexa647 anti-His antibody – biochemical, small-molecule microarray, 635 nm fluorescence, artefact control for SMM control protein annotation, primary screen (AID 1128); conditions: higher = more signal;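 also: score merges feature fluorescence with signal-to-noise for each printed compound spot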
# [12] = test system: Human papillomavirus type 1a E7 protein (residues 1-88); test: HPV1a E7 small-molecule binders, primary screen, biochemical, small-molecule microarray, residues 1-88, 635 nm (AID 1129); conditions: small-molecule microarray binding, fluorescence 635 nm; higher = more signal
# [13] = target: Focal adhesion kinase 1 (Homo sapiens) (UniProt Q05397); test: PTK2 protein binding on printed compound slides – biochemical, small-molecule microarray, 635/667 nm fluorescence, BSA, DTT, primary screen (AID 1130); conditions: 635 nm fluorescence, higher = more signal;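 also: composite of spot emission at 667 nm and signal to noise over triplicate slides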
# Chain of Focal adhesion kinase 1 (Homo sapiens) (Q05397 whole entry, looked up): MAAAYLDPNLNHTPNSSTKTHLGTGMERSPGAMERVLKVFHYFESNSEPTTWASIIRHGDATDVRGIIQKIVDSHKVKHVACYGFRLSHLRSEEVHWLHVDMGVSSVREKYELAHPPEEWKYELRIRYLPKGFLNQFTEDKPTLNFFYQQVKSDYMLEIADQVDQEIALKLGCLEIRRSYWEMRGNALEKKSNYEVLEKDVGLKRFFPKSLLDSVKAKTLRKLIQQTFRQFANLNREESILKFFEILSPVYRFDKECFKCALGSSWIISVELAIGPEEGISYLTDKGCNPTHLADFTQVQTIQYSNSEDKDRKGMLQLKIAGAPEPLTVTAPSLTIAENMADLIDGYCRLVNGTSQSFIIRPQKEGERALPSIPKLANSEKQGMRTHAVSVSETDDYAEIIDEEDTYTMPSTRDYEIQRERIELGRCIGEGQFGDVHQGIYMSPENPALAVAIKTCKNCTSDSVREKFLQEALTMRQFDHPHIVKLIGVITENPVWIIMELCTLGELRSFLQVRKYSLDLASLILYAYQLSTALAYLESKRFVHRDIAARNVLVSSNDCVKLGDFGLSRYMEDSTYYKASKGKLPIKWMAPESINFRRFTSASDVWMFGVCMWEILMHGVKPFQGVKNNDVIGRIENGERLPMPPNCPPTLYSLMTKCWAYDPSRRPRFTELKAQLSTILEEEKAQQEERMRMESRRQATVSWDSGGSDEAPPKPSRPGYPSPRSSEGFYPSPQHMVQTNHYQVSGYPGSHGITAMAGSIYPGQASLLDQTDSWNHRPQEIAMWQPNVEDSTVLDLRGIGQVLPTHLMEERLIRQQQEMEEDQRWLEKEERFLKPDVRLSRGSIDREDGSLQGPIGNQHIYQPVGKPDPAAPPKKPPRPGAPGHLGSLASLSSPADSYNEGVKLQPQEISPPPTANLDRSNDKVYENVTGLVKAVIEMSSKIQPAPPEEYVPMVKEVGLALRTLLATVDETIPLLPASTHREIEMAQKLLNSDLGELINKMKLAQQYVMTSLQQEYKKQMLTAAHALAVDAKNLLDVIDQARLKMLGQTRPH
# [14] = test system: Fibrinogen (Alexa647-labelled); test: Alexa647-fibrinogen binding to printed small molecules – biochemical, small-molecule microarray, 635/667 nm fluorescence, artefact control for SMM control-protein annotation, profiling panel (AID 1131); conditions: fibrinogen-A647 binding fluorescence, higher = more signal;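 also: z-score merges 667 nm fluorescence with per-spot signal-to-noise over triplicate slides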
# [15] = target: Follistatin (Homo sapiens) (UniProt P19883); test: FST protein binding to printed compounds – biochemical, small-molecule microarray, 635/667 nm fluorescence, primary screen (AID 1132); conditions: 635 nm fluorescence, higher = more signal
# Chain of Follistatin (Homo sapiens) (P19883 whole entry, looked up): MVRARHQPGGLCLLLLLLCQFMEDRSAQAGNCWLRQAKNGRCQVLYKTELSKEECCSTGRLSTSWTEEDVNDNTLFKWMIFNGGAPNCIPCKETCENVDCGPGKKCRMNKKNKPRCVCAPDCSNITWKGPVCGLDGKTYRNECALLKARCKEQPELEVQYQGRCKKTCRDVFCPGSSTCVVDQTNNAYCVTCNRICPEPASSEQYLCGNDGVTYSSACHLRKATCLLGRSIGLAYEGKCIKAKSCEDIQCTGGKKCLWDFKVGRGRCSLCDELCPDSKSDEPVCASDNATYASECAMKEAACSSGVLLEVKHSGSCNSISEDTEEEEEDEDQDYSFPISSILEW
# [16] = target: Fibroblast growth factor 2 (Homo sapiens) (UniProt P09038); test: basic fibroblast growth factor binding to printed compounds – biochemical, small-molecule microarray, 635/667 nm fluorescence, primary screen (AID 1133); conditions: FGF2, fluorescence 635/667, higher = more signal
# Chain of Fibroblast growth factor 2 (Homo sapiens) (P09038 whole entry, looked up): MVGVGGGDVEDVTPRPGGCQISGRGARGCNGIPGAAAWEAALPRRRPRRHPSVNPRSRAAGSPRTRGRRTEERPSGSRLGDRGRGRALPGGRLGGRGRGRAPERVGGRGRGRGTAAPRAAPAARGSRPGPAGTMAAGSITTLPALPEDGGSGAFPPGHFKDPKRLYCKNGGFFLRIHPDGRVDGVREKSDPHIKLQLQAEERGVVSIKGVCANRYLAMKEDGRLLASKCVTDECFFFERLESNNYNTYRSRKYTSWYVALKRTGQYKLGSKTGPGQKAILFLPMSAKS
# [17] = JC-1 mitochondrial potential readout, lung cancer cells – cell-based, A549, JC-1 fluorescence, basal, 24 h, 100 nL, profiling panel (AID 1138); conditions: higher = more signal;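 also: A549 lung adenocarcinoma cells under basal conditions with no added stimulus; test concentration not given here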
# [18] = test system: Lefty1; test: Lefty1 protein binding to printed compounds – biochemical, small-molecule microarray, 635/667 nm fluorescence, primary screen (AID 1139); conditions: fluorescence 635/667, higher = more signal
# [19] = test system: wheat germ agglutinin (Triticum aestivum), Alexa647-labelled; test: Alexa647-WGA lectin binding to printed small molecules – biochemical, small-molecule microarray, 635/667 nm fluorescence, artefact control for SMM control-protein annotation, profiling panel (AID 1140); conditions: WGA-A647 binding, 635 nm fluorescence, higher = more signal;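 also: score merges 667 nm feature emission with signal to noise over triplicate slides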
# [20] = target: Luciferin 4-monooxygenase (Photinus pyralis) (UniProt P08659); test: inhibition of purified Photinus pyralis luciferase – biochemical, luminescence, purified enzyme, 2006 set, primary screen (AID 1141); conditions: purified firefly luciferase, SteadyGlo luminescence, 30 min; higher = more signal, called active from +8 up or from −8 down;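 also: cell-free assay with purified firefly luciferase at 100 ng per well in PBS; test concentration not given here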
# Chain of Luciferin 4-monooxygenase (Photinus pyralis) (P08659 whole entry, looked up): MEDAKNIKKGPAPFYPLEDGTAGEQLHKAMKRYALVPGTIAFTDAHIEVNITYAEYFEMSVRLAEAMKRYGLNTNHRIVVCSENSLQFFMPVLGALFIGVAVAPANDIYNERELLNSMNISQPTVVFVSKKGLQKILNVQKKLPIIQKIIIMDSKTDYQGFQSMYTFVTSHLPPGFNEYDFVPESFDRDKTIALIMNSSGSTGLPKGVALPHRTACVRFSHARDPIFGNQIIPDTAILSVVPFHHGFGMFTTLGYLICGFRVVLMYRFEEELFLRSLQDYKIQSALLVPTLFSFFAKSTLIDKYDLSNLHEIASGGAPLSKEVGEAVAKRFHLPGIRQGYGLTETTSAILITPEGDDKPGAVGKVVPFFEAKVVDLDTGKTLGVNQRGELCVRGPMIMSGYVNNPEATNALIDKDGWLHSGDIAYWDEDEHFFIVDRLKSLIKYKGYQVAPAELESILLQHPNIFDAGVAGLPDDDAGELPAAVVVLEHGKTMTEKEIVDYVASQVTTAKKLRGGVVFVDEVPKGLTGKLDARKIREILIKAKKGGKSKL
Compound,composite z-score [1],composite Z-score [2],composite z-score [3],composite z-score [4],composite z-score [5],composite z-score [6],composite z-score [7],composite z-score [8],composite z-score [9],composite z-score [10],composite z-score [11],composite z-score [12],composite z-score [13],composite z-score [14],composite z-score [15],composite z-score [16],z-score [17],composite z-score [18],composite z-score [19],z-score [20]
CCOC(=O)[C@H](Cc1ccccc1)NC(=O)CCC1CC(OC(=O)NCc2cccc3ccccc23)CC2(CCCC(COC(=O)NCC3CCCCC3)O2)O1 (stereo not given in full),-0.112,0.878 (inactive),0.0713,-0.123,0.0394,0.745,0.395,1.18,0.54,0.702,1.05,1.06,0.289,0.923,0.421,0.754,0.624,0.826,-0.264,0.632 (inactive)
COc1ccc(COC(=O)NN=C2C[C@@H](O)[C@@H](O)[C@@H]3[C@@H]4C(=O)N(Cc5ccc6c(c5)OCO6)C(=O)[C@@H]4CC[C@H]23)cc1,0.252,0.0467 (inactive),0.0534,-0.0523,-0.32,0.352,-0.257,-0.319,-0.486,-1.15,-0.0397,-0.474,-0.126,-0.261,-1.12,-1.21,0.419,-1.06,0.801,0.506 (inactive)
O=C1C[C@@H](O)[C@@H](O)[C@@H]2[C@@H]3C(=O)N(C4CCCCC4)C(=O)[C@@H]3CC[C@@H]12,0.337,-0.228 (inactive),-0.104,-0.198,0.167,0.798,-0.244,0.546,0.36,0.448,0.69,0.54,-0.0599,0.705,0.373,0.134,0.457,0.66,0.282,0.137 (inactive)
O=C1C=C[C@@H](O)[C@@H]2[C@@H]3C(=O)N(C4CCCCC4)C(=O)[C@@H]3CC[C@@H]12,0.13,-0.388 (inactive),0.0738,-0.126,0.143,0.214,0.196,0.595,0.542,0.273,0.575,0.55,0.431,0.831,1.21,0.826,1.09,0.629,0.0297,-0.611 (inactive)
O=C1C[C@@H](O)[C@@H](O)[C@@H]2[C@@H]3C(=O)N(c4ccc(F)cc4F)C(=O)[C@@H]3CC[C@H]12,0.422,-0.0025 (inactive),0.0257,-0.102,0.104,0.517,0.0172,0.495,0.571,0.44,0.387,0.503,0.0336,0.428,0.549,0.401,-0.834,0.645,0.304,-0.211 (inactive)
CC(C)(C)N1C(=O)[C@H]2[C@@H]3C(=CC[C@H]2C1=O)C(=O)[C@H]1O[C@H]1[C@H]3O,0.0159,0.321 (inactive),-0.0976,-0.154,-0.444,-0.511,-0.058,-0.657,1.04,-0.721,0.23,-0.137,-0.339,-1.06,0.1,-0.17,-0.732,-0.0815,0.844,-2.65 (inactive)
CC(=O)OC[C@H]1O[C@H](CCON=C(C)CCN2CCCc3nc(C)c(C)cc32)C=C[C@@H]1OC(C)=O,0.159,-0.01 (inactive),0.121,-0.0482,0.416,0.214,0.926,1.29,0.662,0.672,1.22,1.14,0.835,0.441,1.15,0.664,-0.349,0.997,0.0722,0.591 (inactive)
C[C@H]1CC[C@H]2C(=O)N[C@H](Cc3ccccc3)C(=O)N2[C@@H]1c1ccccc1,-0.456,0.418 (inactive),-0.177,-0.0811,-0.0975,-0.227,-0.306,-0.824,0.678,-0.126,-0.106,-0.138,0.128,-0.0797,0.187,0.831,0.514,0.426,-0.112,-0.854 (inactive)
CON=C(C)CCN1CCCCc2nc(C)c(C)cc21,-0.16,0.414 (inactive),0.245,0.0207,0.53,-0.0845,-0.244,0.119,0.873,-0.116,0.229,-0.27,0.145,0.582,0.925,0.644,1.19,1.05,0.495,-0.518 (inactive)
O=C1[C@H]2[C@H]3[C@H](O)[C@H](O)CC(=NO[C@@H]4O[C@H](CO)[C@@H](O)[C@H](O)[C@H]4O)[C@H]3CC[C@H]2C(=O)N1C[C@@H]1CCCO1,-0.011,0.274 (inactive),-0.136,-0.0101,-0.408,-0.686,0.041,0.155,0.109,-0.391,-0.0286,-0.178,-0.159,0.333,-0.438,0.182,-0.222,0.0013,-0.442,0.569 (inactive)
COc1ccc(O[C@H]2C=C[C@@H](c3ccccc3)O[C@@H]2COC(=O)NCc2cccc3ccccc23)cc1,-0.194,-0.341 (inactive),-0.191,-0.159,-0.219,-0.146,-0.0544,-0.0446,0.281,0.335,-0.816,-0.406,-0.235,-0.138,-0.0584,0.353,1.07,0.0182,-0.317,0.441 (inactive)
